# Assay outcomes from PubChem.
# An excerpt weighted towards active compounds, which were near 2.7% of everything screened.
# ATG4B inhibitor – ATG4B (human) cysteine protease inhibition | Q9Y4P1 | ATG4B cleavage of LC3-PLA2, NBD-HPC fluorescence, 1 h | inhibition, % at 8.33 µM | 340,000 tested, 0.51% active; in the data active means inhibition above about 40%
# Target sequence (Q9Y4P1 whole entry, looked up): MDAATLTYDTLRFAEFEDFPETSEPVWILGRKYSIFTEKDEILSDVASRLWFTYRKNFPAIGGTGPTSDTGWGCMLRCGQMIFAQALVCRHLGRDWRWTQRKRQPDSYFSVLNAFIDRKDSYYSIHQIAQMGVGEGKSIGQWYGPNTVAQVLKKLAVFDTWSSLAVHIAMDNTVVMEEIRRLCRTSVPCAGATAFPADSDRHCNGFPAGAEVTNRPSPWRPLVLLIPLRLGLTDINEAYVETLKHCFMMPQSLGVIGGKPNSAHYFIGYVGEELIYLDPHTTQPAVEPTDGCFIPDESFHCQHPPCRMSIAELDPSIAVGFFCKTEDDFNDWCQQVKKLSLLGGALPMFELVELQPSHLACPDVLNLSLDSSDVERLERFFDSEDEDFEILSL
# CendR NRP1 mod – NRP-1/CendR interaction modulation | O14786 | FAM-RPARPAR peptide binding to NRP-1, fluorescence polarization | inhibition, % at 25 µM | 360,000 tested, 0.85% active | AID 602438;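 active means inhibition or corrected inhibition above about 18%, plus a signal ratio from 0.5 to 1.5, limit read from the data, passing the limit was not always enough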
# CFTR F508del cor – CFTR F508del correction in bronchial cells. CFBE cells, YFP halide quenching; stimulated with forskolin plus potentiator P3; % fluorescence drop versus neutral controls. activity (quench increase), % at 7.58 µM. 350,000 tested, 0.36% active;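 active means mean added fluorescence quench of at least 8% versus neutral control, with both replicates also reaching 8%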;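 further: cells transiently co-express mutant CFTR-F508del with the halide-sensitive YFP; corrector assay measuring rescue of mutant channel to the surface after 24 h compound exposure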
# SKN-1 block – blocks SKN-1 activity in C. elegans. inhibition, % at 21.8 µM. AID 624304. 360,000 tested, 0.49% active. C. elegans VP596 Pgst-4::GFP/RFP ratio, acrylamide-induced, 24 h;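 active means interference check ratio from 0.5 to 1.5 plus GFP to RFP signal ratio inhibition reaching or exceeding a fixed threshold, cut at about 30% in these data, passing the limit was not always enough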
# MPTP inh – permeability transition pore inhibition. inhibition, % at 10 µM. AID 602449. isolated mouse mitochondria, Ca2+ swelling absorbance, 30 min. 360,000 tested, 1.4% active;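 active means inhibition of 50% or more, scaled per plate between neutral and stimulator controls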
# A number is an active result; i = inactive; nt = no result shown.
SMILES,ATG4B inhibitor,CendR NRP1 mod,CFTR F508del cor,SKN-1 block,MPTP inh
CC(=O)N(C)C[C@@H]1Oc2cc(-c3ccc(C#N)cc3)ccc2S(=O)(=O)N([C@H](C)CO)C[C@@H]1C,nt,nt,i,nt,nt
COc1ccc(NC(=O)CSc2nccn2-c2ccccc2)c(OC)c1,i,25.5,nt,i,i
CCN(CC)C(=O)COc1ccc2c(-c3ccccc3)cc(=O)oc2c1,i,i,i,i,i
CCCCOc1ccc(C(=O)NCC(=O)OCCCOC(=O)CNC(=O)c2ccc(OCCCC)cc2)cc1,nt,i,i,i,i
Cn1c(SCc2nc3ccccc3s2)nnc1-c1cccs1,i,43.7,nt,i,i
CCCCC(CC)CO (stereo not drawn),i,i,i,i,i
CO[C@H]1CN(C)C(=O)c2cc(NC(=O)Nc3ccccc3)ccc2OC[C@@H](C)N(C(C)=O)C[C@H]1C,nt,nt,i,nt,nt
CC1CN(S(=O)(=O)c2ccc(C(=O)N3CCc4ccccc43)cc2)CC(C)O1 (stereo not drawn),i,i,16,i,i
COc1ccc(F)cc1-c1cc(C(=O)NCc2cccc(C(F)(F)F)c2)[nH]n1,nt,18.0,i,i,i
Oc1c(N=Nc2nn[nH]n2)ccc2ccccc12,nt,i,i,54,i
COc1ccc(S(=O)(=O)Nc2cccc3c2O[C@H](CN(C)S(=O)(=O)c2c(C)noc2C)[C@@H](C)CN([C@@H](C)CO)C3=O)cc1,nt,nt,i,nt,nt
COc1ccc(N2C(=O)CCC(C(=O)NCc3ccccn3)C2c2ccc(OC)c(OC)c2)cc1 (stereo not drawn),i,22,nt,i,i
O=C(C1CC1)N1N=C(c2ccc(Cl)cc2)CC1(O)C(F)(F)F (stereo not drawn),i,26.6,i,i,i
C#CCOCCOCCOCCNc1nc(N2CCN(C(=O)CCCCCCCCCCNC(=O)[C@H](CCCCN)n3cc(CCCC(=O)O)nn3)CC2)nc(N2CCN(C(=O)CCCCCCCCCCNC(=O)[C@H](CCCN=C(N)N)n3cc(C[C@@H](C)CC)nn3)CC2)n1,i,i,nt,i,i
O=c1c(-c2ccc(Br)cc2)coc2c(CN3CCOCC3)c(O)ccc12,i,i,nt,35,i
CCNC(=O)C[C@H]1CC[C@@H]2[C@H](COC[C@H](O)CN2Cc2ccncc2)O1,nt,nt,i,nt,nt
CC(Sc1nccn1C)C(=O)c1c(N)n(C)c(=O)n(C)c1=O (stereo not drawn),i,i,i,i,i
COC(=O)c1cccc(NC(=S)Nc2ccccc2Cl)c1,i,i,i,i,i
O=c1[nH]c(/C=C/c2cccc3ccccc23)nc2ccccc12,i,i,i,i,i
O=C(NC1CCCCC1)c1cc(S(=O)(=O)N2CCCC2)ccc1Cl,i,22.2,i,i,i
COC(=O)[C@H](CC(C)C)N(Cc1ccccc1)S(=O)(=O)N(Cc1ccccc1)[C@@H](CC(C)C)C(=O)OC,i,i,i,i,i
O=C(C1CC1)N1CC[C@@H]2[C@H]1c1cc(-c3ccc(F)cc3)ccc1N[C@@H]2CO,nt,nt,i,nt,nt
CC(C)(C)c1cc(NCc2ccccn2)n2ncc(-c3ccc(Cl)cc3)c2n1,i,i,i,i,i
C[C@@H]1CN([C@H](C)CO)C(=O)Cc2cc(NC(=O)CCC(F)(F)F)ccc2O[C@H]1CN(C)Cc1ccc(Oc2ccccc2)cc1,nt,nt,i,nt,nt
CCOC(=O)N1CCN(c2ncnc3c2cnn3-c2ccc(OC)cc2)CC1,i,i,nt,47.9,i
SMILES,ATG4B inhibitor,CendR NRP1 mod,CFTR F508del cor,SKN-1 block,MPTP inh
Cc1cc(=O)c2cccc(Br)c2[nH]1,i,i,nt,i,i
O=C(Nc1cccc(C(=O)N2CCOCC2)c1)c1ccc([N+](=O)[O-])cc1,i,19.4,i,i,i
COc1ccccc1-c1cnc2c(c1)C(=O)N([C@@H](C)CO)C[C@H](C)[C@H](CN(C)Cc1ccccc1)O2,nt,nt,i,nt,nt
COc1ccc(C#Cc2ccc3c(c2)[C@@H]2[C@@H](CCN2C(=O)c2cccc(F)c2)[C@@H](CO)N3)cc1,nt,nt,8.7,nt,nt
C[C@@H]1CN([C@@H](C)CO)S(=O)(=O)c2ccc(-c3cncnc3)cc2O[C@@H]1CN(C)Cc1ccccn1,nt,nt,i,nt,nt
CCOc1ccc(Cl)cc1C1=CC(=O)C[C@H](c2ccc(OC)cc2)C1,i,i,9.1,i,i
COc1cc(C(=O)NCC(=O)NNC(=O)CN(C)S(=O)(=O)c2ccc(Cl)cc2)cc(OC)c1OC,i,27,i,i,i
CO[C@H]1CN(C)C(=O)c2cc(NC(C)=O)ccc2OC[C@@H](C)N(CCC(F)(F)F)C[C@@H]1C,nt,nt,i,nt,nt
CCOC(=O)N1CCC(NC(=O)c2ccc3c(c2)N=C(C)c2c(C)ccc(C)c2S3)CC1,i,i,11,i,i
C[C@@H]1CN([C@@H](C)CO)C(=O)Cc2cc(NC(=O)NC3CCCCC3)ccc2O[C@H]1CN(C)S(=O)(=O)c1cccs1,nt,nt,i,nt,nt
COC(=O)C[C@@H]1CC[C@@H]2[C@H](COc3ccc(NC(=O)c4ccc(C(F)(F)F)cc4)cc3C(=O)N2C)O1,nt,nt,11,nt,nt
O=c1[nH]nc(Cc2ccccc2)c2ccccc12,i,i,nt,i,i
Cc1cc(C(=O)N/N=C/c2ccc([N+](=O)[O-])cc2)c2ccccc2n1,i,i,14,i,i
CC(C)(C)NC(=O)C12CC3CC(CC(Cl)(C3)C1)C2,i,22.3,nt,i,i
CCn1c2ccccc2c2cc([N+](=O)[O-])ccc21,i,29,i,i,i
Cc1cc(C=C2C(=O)c3ccccc3C2=O)c(C)n1-c1ccc(C(=O)O)cc1,i,i,i,i,i
Cc1ccccc1N=C(N)Nc1ccccc1C,i,37.4,i,i,i
C[C@H]1CCCCO[C@H](CN(C)C(=O)Nc2ccc(C(F)(F)F)cc2)[C@@H](C)CN([C@@H](C)CO)C(=O)c2cc(NC(=O)Nc3ccc(F)cc3)ccc2O1,nt,nt,8.0,nt,nt
CCOc1ccc(C(=O)OC(C)C(=O)N2CCN(Cc3ccccc3)CC2)cc1 (stereo not drawn),i,i,i,i,i
N/C(=N\OC(=O)c1cccc(Br)c1)c1ccncc1,i,i,i,45.5,i
CC(=O)Nc1ccc(NC(=O)C(C)OC(=O)c2ccc3c(c2)OCCO3)cc1 (stereo not drawn),i,i,i,i,i
CN(C)CC(=O)N1CCCCN2[C@H](CO)[C@H](c3ccc(/C=C/c4ccccc4)cc3)[C@H]2C1,nt,nt,i,nt,nt
CO[C@@H]1CN(C)C(=O)c2ccc(NC(=O)c3cc(C)on3)cc2OC[C@@H](C)N(C(C)=O)C[C@H]1C,nt,nt,i,nt,nt
Cc1ccc(-c2cc(C(=O)N/N=C/c3cccnc3)c3ccccc3n2)cc1C,i,26,i,i,i
NC(=O)c1sc2nc3c(c(-c4ccco4)c2c1N)CCCC3,i,i,i,i,i
FC(F)(F)c1cc(-c2ccccc2)nc(NC2CCCC2)n1,i,i,nt,36.7,i
C[C@H]1CN([C@@H](C)CO)C(=O)Cc2cc(NC(=O)NC3CCCCC3)ccc2O[C@H]1CN(C)C(=O)Nc1ccc(F)cc1,nt,nt,i,nt,nt
COc1ccc(C(=O)Nc2nnc(S(=O)(=O)N(C)Cc3ccccc3)s2)cc1,i,i,i,i,i
COc1ccc(CC(=O)Nc2nc(-c3ccc(F)c(F)c3)cs2)cc1,i,i,i,i,i
